From PubChem BioAssay (NCI)
Compounds without any hit were thinned out: in the full panel of roughly 83,000, 20% have a hit.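 Treatment: one concentration, 48 hours, 96-well format. Scoring: percent growth, with anything below 10 considered active.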 Active and inactive are the calls of the source.

system: CCRF-CEM leukemia; assay: NCI-60 one-dose screen, 48 h (100 = growth as untreated, 0 = no growth, -100 = all killed); settings: 10 µM unless noted

Structure (SMILES)	growth
COCCn1cc(-c2csc(-c3c[nH]c4ccccc34)n2)c2cccnc21	36.7% (inactive)
CCN(CC)c1ccc(-c2cc(-c3cc(OC)c(OC)c(OC)c3)nc(N3CCC(O)CC3)c2C#N)cc1	16.4% (inactive)
CN1C(=O)/C(=C/c2ccc(C(=O)Nc3ncc(Cc4cccc(C(F)(F)F)c4)s3)cc2)SC1=S	7.85% (active)
Nc1ncnc2c1N=C(c1ccc(Cl)cc1)CC(c1cccc(Nc3ccnc4cc(Cl)ccc34)c1)N2 (stereo not drawn)	4% (active)
COCCn1cc(-c2nc(-c3cc4cccnc4n3C)cs2)c2ccccc21	46.2% (inactive)
COC(=O)[C@]1(C)CCC[C@]2(C)[C@H]3C[C@@H]4[C@H]5[C@@H]6CC/C(=N\OCC/C(N)=N/O)[C@H]5[C@@]3(CC[C@H]21)CC4(C(C)C)O6	18.9% (inactive)
Cc1cccc(-c2nc(C(C)C)sc2-c2ccnc(NCCCNS(=O)(=O)c3ccc(Cl)cc3)c2)c1	68.4% (inactive)
O=C(/C=C/C12c3ccccc3C(c3ccccc31)C1C(=O)NC(=O)C12)c1ccc(Cl)cc1Cl (stereo not drawn)	-8.25% (active)
CC(C)(C)CC(C)(C)Nc1c(-c2c(O)c3ccccc3oc2=O)nc2sc3ccccc3n12	23.4% (inactive)
CN(C)CCC(CCN(C)C)(C(=O)O)c1ccccc1	100% (inactive)
Cn1c(=O)[nH]c(=O)c2nc3c(nc21)-c1ccccc1C3=O	106% (inactive)
C=C(c1ccc(C(=O)O)c(F)c1)c1cc2c(cc1C)C(C)(C)CCC2(C)C	86.8% (inactive)
C=C1C(=O)O[C@H]2[C@H]1CC/C(COC(=O)C(=O)c1c[nH]c3ccc(Cl)cc13)=C\CC[C@@]1(C)O[C@@H]21	-41.3% (active)
